Source: PubChem (National Center for Advancing Translational Sciences (NCATS))
Compounds with a hit are over-represented: about 12% of the library has one in this group of screens.
Gal4-VP16 FLuc: VP16 counterscreen qHTS for inhibitors of ROR gamma transcriptional activity. Drosophila S2 Gal4-VP16 UAS-luciferase, luminescence, 20 h. Potency, µM (series often up to 53.6 µM), for inactives: top-dose activity, negative = inhibition, usual class: inhibitors. 3.5% of 310,000 active. AID 2546, 2010;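 note: Gal4-VP16 expression switched on by copper sulfate through the metallothionein promoter; nearly all actives have a fitted effect of over 50% in size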
RORg inh: qHTS for inhibitors of ROR gamma transcriptional activity; Nuclear receptor ROR-gamma (Mus musculus), P51450; Drosophila S2 Gal4-RORgamma UAS-luciferase reporter, 20 h; Potency, µM (doses to about 53.6 µM), for the others: top-dose activity change, negative = inhibition, usual class: inhibitors; 5.4% of 310,000 active; note: nearly all actives have a fitted effect of over 60% in size
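Luminescence from a UAS-regulated Photinus luciferase reporter in stably transfected Drosophila Schneider cells is measured; decreased signal marks ROR gamma inhibition. Fusion expression is induced by 700 uM copper sulfate for 20 hr.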
Sfp PPTase inh: qHTS Assay for Inhibitors of Bacillus subtilis Sfp phosphopantetheinyl transferase (PPTase). Biochemical Sfp PPTase activity, qHTS. Potency, µM, without a hit: largest response in the series, negative = inhibition, actives largely listed as inhibitors. 3.5% of 310,000 active. AID 1490, 2009;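 note: the enzyme is Sfp with the accession as filed and its product quenches rhodamine fluorescence; 0% = enzyme reaction without inhibitor and -100% = no enzyme wells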
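Step 1, compound plus 15 nM Sfp-PPTase, 15 min, room temperature. Step 2, add rhodamine-CoA (5 uM) and BHQ-2-YbbR (12.5 uM). Step 3, read 525/598 nm fluorescence at 0 and 30 min.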
ALDH1A1 block: qHTS Assay for Inhibitors of Aldehyde Dehydrogenase 1 (ALDH1A1). Potency, µM (doses to about 75.3 µM), inactives show at the highest dose activity, negative = inhibition, most hits filed as inhibitors. Aldehyde dehydrogenase 1A1 (Homo sapiens), P00352. Purified ALDH1A1, NADH fluorescence, propionaldehyde substrate. 7.3% of 220,000 active; active = well fitted inhibition curve with a large enough effect, not every such curve was filed as active; inconclusive = small, poorly fitted or top-dose-only effect, or another doubt; inactive = no such curve, though single readings can be large or run the other way;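 note: plate controls were no enzyme wells and a reference inhibitor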
PLK1 PBD inh: qHTS for Inhibitors of PLK1-PDB (polo-like kinase 1 - polo-box domain): Primary Screen; Serine/threonine-protein kinase PLK1 (Homo sapiens), P53350; Plk1 PBD binding of FITC phosphopeptide, fluorescence polarization; Potency, µM, for inactives: max response, negative = inhibition, hits mostly inhibitors; 2.8% of 360,000 active; AID 720504, 2013; note: series mostly up to about 57 µM; nearly all actives have a fitted effect of over 65% in size
Target sequence (P53350 whole entry, looked up, the tested form may be a part): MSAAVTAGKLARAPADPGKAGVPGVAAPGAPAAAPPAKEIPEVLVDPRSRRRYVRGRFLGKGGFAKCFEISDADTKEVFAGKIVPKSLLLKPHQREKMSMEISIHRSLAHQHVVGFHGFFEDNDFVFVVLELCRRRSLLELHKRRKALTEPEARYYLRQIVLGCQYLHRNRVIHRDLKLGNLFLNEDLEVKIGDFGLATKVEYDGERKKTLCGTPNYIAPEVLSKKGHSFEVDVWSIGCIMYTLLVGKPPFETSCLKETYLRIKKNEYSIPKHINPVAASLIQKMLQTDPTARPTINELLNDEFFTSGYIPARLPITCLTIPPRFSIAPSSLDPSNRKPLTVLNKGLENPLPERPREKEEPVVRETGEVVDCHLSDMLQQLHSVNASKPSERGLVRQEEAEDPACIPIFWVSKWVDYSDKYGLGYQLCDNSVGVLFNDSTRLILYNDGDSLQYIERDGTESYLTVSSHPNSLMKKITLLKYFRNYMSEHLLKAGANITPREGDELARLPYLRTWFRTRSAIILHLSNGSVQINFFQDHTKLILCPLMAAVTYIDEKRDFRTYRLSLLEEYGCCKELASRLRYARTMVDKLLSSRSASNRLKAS
Active calls of the source: *; u = inconclusive; x = no result shown; ! = not confirmed by another sample; [ ] = dose if it differs, or a comment. Unless noted, calls come from the whole dose curve; as a rule, active = well fitted curve in the direction sought with a large enough effect; inconclusive = small, poorly fitted or top-dose-only effect, or another doubt; inactive = no such curve, though single readings can be large; an effect the other way counts as inactive or inconclusive. Unless noted, % is set by controls: 0 for no effect and ±100 for the full control effect; potency is the fitted concentration of half-maximal effect.

SMILES	Gal4-VP16 FLuc	RORg inh	Sfp PPTase inh	ALDH1A1 block	PLK1 PBD inh
CCCNC(=S)Nc1ccc(Br)cc1	u	11µM*	10%	0%	-7%
CC1(C)CC(CC(=O)Nc2ccccc2[N+](=O)[O-])C(=O)O1 (stereo not drawn)	-5%	7%	-19%	u	1%
CCn1cc(-c2cc(C(=O)O)c3ccccc3n2)cn1	u	5.6µM*	20%	u	-3%
CCOC(=O)c1ccc(N2C(=O)CC(N3CCCC(C)C3)C2=O)cc1 (stereo not drawn)	u	u	-22%	3.2µM*	-3%
CCCCNC(=S)NC(=O)c1ccc([N+](=O)[O-])cc1	u	4.5µM*	8%	-14%	-2%
CCC(=O)Nc1ccc(-c2csc(NNC(C)=O)n2)cc1	-3%	22%	-18%	3%	-24%
COc1cc2sc(-c3ccc(S(C)(=O)=O)cc3)c(C#CCO)c2cc1OC	x	x	x	x	-13%
COc1ccc(S(=O)(=O)Cc2ccc(C(=O)NCc3ccccn3)o2)cc1	11%	10%	11%	-6%	1%
O=C(NCCc1ccc(Cl)cc1)c1cc(S(=O)(=O)N2CCCCC2)c[nH]1	-2%	u	-13%	x	3%
CC1CCN(C(=O)/C(=C\c2ccco2)NC(=O)c2ccccc2)CC1	-2%	36%	10%	x	2%
O=C(c1cccs1)N(Cc1ccco1)Cc1cc2ccccc2[nH]c1=O	3%	5%[10 µM]	-15%	u	27µM*
COc1ccc(S(=O)(=O)N(C)C)cc1NC(=O)c1ccc(OCC(=O)N2CCOCC2)c(OC)c1	x	x	x	x	-1%
O=C1CC(Cc2ccccc2)C(=O)N1CCc1ccc2c(c1)OCO2 (stereo not drawn)	0%	40%	u	18µM*	-5%
CCCCN(C)C(=O)c1ccc(Nc2nc(C(N)Cc3ccc(C(F)(F)F)cc3)cs2)nc1 (stereo not drawn)	x	x	x	x	-7%
Cc1ccccc1-c1cc2nc(NCCN3CCNC3=O)n(C)c(=O)c2s1	x	x	x	x	-13%
Cc1ccc(-c2nc3ccccc3s2)cc1NC(=S)NC(=O)/C=C/c1ccco1	10µM*	4µM*	-13%	1%	-21%
O=C(CSc1nnc2c(n1)[nH]c1ccccc12)Nc1ccc(N2CCOCC2)cc1	u	-33%	7.9µM*	22µM*	u
CCC[C@H]1C[C@H](C(=O)N[C@@H]([C@H]2O[C@@H](SC)[C@@H](O)[C@@H](O)[C@@H]2O)[C@H](C)Cl)N(C)C1	u	-21%[16.9 µM]	26%	11%[20.9 µM]	x
COC(=O)c1ccc(C(=O)OC)nc1	2%	14%	24%	-1%	1%
CCC(=O)OCC(=O)C1(OC(=O)CC)C(C)CC2C3CCC4=CC(=O)C=CC4(C)C3(Cl)C(O)CC21C (stereo not drawn)	0%	27%	-2%	-2%	x
O=[N+]([O-])c1ccc(/C=N/N=C/c2ccc([N+](=O)[O-])o2)o1	4.5µM*	1.1µM*	3%	u	-4%
CC1=C(/C=C/C(C)=C/C=C/C(C)=C/C=C/C=C(C)/C=C/C=C(C)/C=C/C2=C(C)C(=O)C(O)CC2(C)C)C(C)(C)CC(O)C1=O (stereo not drawn)	-1%	-3%	13%	6%	x
CC(C)CCNC(=S)Nc1ccc(Br)cc1	10µM*	3.5µM*	0%	-4%	-9%
Cc1cccc(N2CCN(C(=O)C3CCN(c4ncnc5c4nc4n5CCCCC4)CC3)CC2)c1C	8.9µM*	u	-1%	x	-2%
CCOc1ccc(S(=O)(=O)NCCSCc2ccco2)cc1	5%	7%	-15%	2.8µM*	-2%
SMILES	Gal4-VP16 FLuc	RORg inh	Sfp PPTase inh	ALDH1A1 block	PLK1 PBD inh
CC(=O)N1CC[C@H]2CC(=O)CC[C@@]21C	-1%[96.6 µM]	12%[96.6 µM]	-8%	3%[120 µM]	x
COc1ccc(OCC(O)CNS(=O)(=O)c2cccc(Cl)c2)cc1 (stereo not drawn)	u	2%	8%	10µM*	-3%
Cc1cccc(Oc2ccc(NC(=O)C3CC=CCC3C(=O)O)cc2)c1 (stereo not drawn)	-11%	17%	26%	1.8µM*	-4%
COc1ccccc1N1CCN(c2nc(C)nc3c2oc2ccccc23)CC1	4%	u	25µM*	u	2%
Cc1ccc(C(=O)N/C(=C\c2cccs2)C(=O)N2CCOCC2)cc1C	-7%	-18%	9%	x	4%
NC(=S)NC(=O)c1ccccc1	-1%	-25%	-2%	-8%	u
Cc1c(CCC(=O)N[C@@H](CC(C)C)C(=O)O)c(=O)oc2cc3oc4c(c3cc12)CCCC4	u	0.63µM*	17%	x	u
CCc1ccc(C2NC(=S)NC3=C2C(=O)CCC3)cc1 (stereo not drawn)	u	u	11%	u	-14%
O=C(O)C1CC(CCCP(=O)(O)O)CCN1 (stereo not drawn)	14%	8%	-1%	x	x
COc1cc(/C=C/C(=O)OCC(=O)Nc2ccc3[nH]c(=O)[nH]c3c2)ccc1OC(F)F	x	x	x	x	2%
COCC(=O)Oc1cc(-c2ccc(C)cc2C)c(OC(=O)COC)c(-c2ccc(C)cc2C)c1	x	x	x	x	-4%
CC(=O)n1c(C=Nc2ccc(Cl)cc2)c(O)c2ccccc21	-6%	39%	u	x	6.7µM*
Cc1cc(NC(=O)CN2CCOCC2)n(-c2ccccc2)n1	-28%	-4%	18%	x	-6%
Cc1oc2cc3oc(=O)c(CCC(=O)NCCC(=O)O)c(C)c3cc2c1C	-12%	-7%	7%	x	-6%
C[C@@H]1CN([C@H](C)CO)C(=O)CCCn2nncc2CO[C@@H]1CN(C)S(=O)(=O)c1ccc2ccccc2c1	x	x	x	x	-2%
Oc1ccc(Br)cc1-c1cc(-c2ccco2)[nH]n1	16µM*	13µM*	-9%	-4%	-10%
N#C/C(=C\c1cccnc1)C(=O)Nc1ccccc1	-9%	13%	9%	4%	-16%
O=C(Nc1cccnc1)/C(N=Nc1cccnc1)=C(\O)c1ccccc1	-4%	u	3%	1.4µM*	-11%
O=[N+]([O-])c1ccc(/C=N/Nc2nc(N3CCCCC3)nc(N3CCCCC3)n2)cc1	-9%	-13%	-20%	u	-5%
CCCCN(C)c1c(C)nc2ccc(C(=O)Nc3ccc(OC)c(OC)c3)cn12	x	x	x	x	-11%
CC(C)Oc1cccc(C(=O)NC(=S)Nc2cccc(NC(=O)c3ccccc3Cl)c2)c1	8.9µM*	11µM*	4%	11µM*	-8%
Cn1nc(C(=O)NCc2ccccc2)c2ccccc2c1=O	3%	-11%	1%	20µM*	-4%
